Screen size: about 48,000 compounds; about 13,000 (27%) showed an effect of 50% or more. The list shows a part of the results.
These compounds were tested on Wolbachia pipientis (assay: Anti-Wolbachia Cell-Based Screen). Details: 5 µM.
Assay type: functional
Parameters: scale not given: in the data most compounds retested in dose-response had high values

SMILES | Percent Effect [%]
N#CCCN(C(=O)COC1CCCC1)C1CC1 | -11.78
CN(C)CCN1CC(C(=O)NCc2cn3cccnc3n2)CC1=O (stereo unspecified) | -11.69
CC(C)c1nc(CN2CCC(CO)CC2)cs1 | -12.85
O=C(CCc1ccc(Cl)cc1)N1CCC(O)(C(F)(F)F)C1 (stereo unspecified) | 8.106
Cc1ccc(C(=O)NCCCS(=O)(=O)c2ccccc2)c(=O)[nH]1 | 14.19
CN1CCN(c2cc(CNC(=O)c3ccc(=O)n(C)c3)ccn2)CC1 | 6.282
Cc1nc(CCC(N)=O)cc(C2CCNCC2)n1 | 77.84
CCc1nc(CC)n(CC(=O)N(C)Cc2ccc(F)cc2)n1 | -4.811
CC1(C)CN(CC(F)(F)F)CCN1CC(=O)NC1CC1 | -2.584
CSc1ccc(OC(C)C(=O)Nc2c(C)n[nH]c2C)cc1 (stereo unspecified) | -3.157
COc1cccc(COCC(=O)N2CCCC2Cn2cccn2)c1 (stereo unspecified) | 116
Cc1noc(C)c1CN(C)CCc1nc(-c2cccc(Cl)c2)no1 | 0.3419
CCCc1cc(NC(=O)c2ccc(Cl)c(N3CCNC3=O)c2)n[nH]1 | 5.533
COCC(=O)N1CCC2(CC1)CC(CC(=O)NC1CC1)c1ccccc12 (stereo unspecified) | -16.01
Cn1cc(C(=O)CC2CCCN2C(=O)c2ccn3ccnc3c2)cn1 (stereo unspecified) | 8.483
O=C(NCC1CCS(=O)(=O)C1)c1ccc2cccc(Cl)c2n1 (stereo unspecified) | -11.54
COCC(O)CNC(=O)c1coc(COc2ccc3sc(C)nc3c2)n1 (stereo unspecified) | -2.868
CN(Cc1ccncc1)C1COC2(CCN(Cc3cccs3)CC2)C1.O=C(O)C(F)(F)F.O=C(O)C(F)(F)F.O=C(O)C(F)(F)F (stereo unspecified) | 100.2

SMILES | Percent Effect [%]
Cc1ccc(S(N)(=O)=O)cc1C(=O)NC1CCN(C2CC2)CC1 | 102.7
O=C(O)C(F)(F)F.O=S(=O)(c1cccs1)N1Cc2nc(CN3CCCCC3)oc2C1 | 109.1
Cn1cc(CN2CCC3(CCCN(C(=O)c4cnccn4)C3)C2)cn1 (stereo unspecified) | 7.413
COCC(=O)N1CCC2(C1)c1ccccc1S(=O)(=O)N2C (stereo unspecified) | 99.03
FC(F)(F)c1ccc(CNC[C@H]2COCc3nc4cccnc4n32)cc1 | -6.835
Cn1cc(CCNC(=O)CCc2ccc3c(c2)OCO3)cn1 | -1.168
Cc1nc(CN2CCCC(CCc3ccccc3C(F)(F)F)C2)co1 (stereo unspecified) | 3.253
Cc1cnn(C2CN(c3nc(C)cc(N(C)C)n3)C2)c1 | -14.5
CN1CCc2c(NC(=O)NCc3ccccc3Cl)cccc21 | -4.639
Cc1ccc(C(=O)N2CC[C@@H]3CN(C4CCOCC4)CCO[C@@H]3C2)o1.O=C(O)C(F)(F)F | 105.9
CCn1cc(CN2CCCN(C(=O)c3ccoc3C)CC2)cn1 | 105.3
C=C(C)COc1cccc(C(=O)N(CC)Cc2noc(C)n2)c1 | -33.22
CCOc1ccnc(N2CCN(C(=O)c3cccnc3O)CC2)n1 | -0.2095
CC[C@H](C)Nc1nccc(-c2cnc3sccn3c2=O)n1 | 96.29
Cc1cc(C)cc(CCC(=O)N2CCN(c3cc(C)nc(N)n3)CC2)c1 | -5.077
CN(Cc1ccsc1)C(=O)COC(=O)c1cc(Cl)c[nH]1 | 107.8
CN(Cc1cnn(C)c1)S(=O)(=O)N1CCCCC1 | -3.727
CCCNC(=O)[C@@H]1CCCN1[C@@H](C(=O)NC)C1CC1.Cl | -3.59

— ChEMBL document CHEMBL3988442, “University of Dundee, Small-Polar-MMV Screening Library” (2021)
